A short description of this test: M. tuberculosis growth inhibition, dose response, 7H9 media, purified and synthesized compounds, set 6 (AID 504897). Format: functional.
Usually IC90 stands for the point of the concentration-response curve where the effect stands at 90%. Regarding `O=C(CSc1ccccn1)NC1CCCCC1`, the 90% effect concentration (IC90) is > 100 µM (active). As for `CCCc1cc(C(N)=S)ccn1`, the IC90 was > 100 µM (active). The value for `COC(=O)c1ccc(CNc2c(N3CCCC3)c(=O)c2=O)cc1` was > 100 µM (active). The value for `NC(=O)c1cnccn1` was > 100 µM (active); that for `Cc1[nH]c2ccccc2c1C(=O)COC(=O)c1ccc([N+](=O)[O-])s1` was > 67.8 µM (active).

Source of the values: ChEMBL document CHEMBL1201862, “PubChem BioAssay data set” (2004).
